Measured values taken from PubChem BioAssay.
Unmarked numbers belong to inactive results. Calls of active or inactive are those of the source.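 Rule for the calls: active = inhibition above the hit cutoff set in the earlier primary screen (cut at about 27% in these data); inactive = the rest.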

target: Protein phosphatase methylesterase 1 (Homo sapiens) (UniProt Q9Y570); assay: PME-1 inhibitor activity retest, confirmation, biochemical, fluorescence polarization, FP-Rh probe, triplicate (AID 2171); settings: recombinant PME-1, FP-Rh probe fluorescence polarization; at 5.9 µM; active compounds read high;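 note: 0% = enzyme with DMSO and 100% = wells lacking PME-1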
Sequence (Q9Y570 whole entry, looked up): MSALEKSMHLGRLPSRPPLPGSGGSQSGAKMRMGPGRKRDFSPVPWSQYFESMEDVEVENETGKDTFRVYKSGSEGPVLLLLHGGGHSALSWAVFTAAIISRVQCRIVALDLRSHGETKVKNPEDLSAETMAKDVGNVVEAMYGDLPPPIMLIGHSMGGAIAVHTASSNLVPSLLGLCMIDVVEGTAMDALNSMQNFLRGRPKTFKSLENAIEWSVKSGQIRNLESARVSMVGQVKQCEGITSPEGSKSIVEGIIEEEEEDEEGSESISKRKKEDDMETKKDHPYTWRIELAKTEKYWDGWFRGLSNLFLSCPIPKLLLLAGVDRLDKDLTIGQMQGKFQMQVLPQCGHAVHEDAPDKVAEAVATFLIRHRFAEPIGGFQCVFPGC

SMILES | inhibition
COc1ccc2ccc3c(c2c1)N=C[C@]1(O3)N(C)c2ccccc2C1(C)C | 5.96%
COc1cc(/C=N/NC(=O)c2ccc3c(c2)OCCO3)c(Br)c(Br)c1O | 43% (active)
Cc1ccc(S(=O)(=O)CCSc2cccc(C(=O)Nc3ccccc3C(=O)O)c2)cc1 | 35.8% (active)
Cc1ccc2[nH]c3c(N4CCc5ccccc5C4)ncnc3c2c1 | 30.5% (active)
CCOC(=O)N1CC=C2C(C#N)=C(N)C(C#N)(C#N)[C@H](c3ccccc3OCC)[C@H]2C1 | 90.5% (active)
O=C1c2ccccc2-c2onc3ccc(NCCCn4ccnc4)c1c23 | 163% (active)
O=C(CNc1cccc2ccccc12)N/N=C/c1cccc(Oc2ccccc2)c1 | 31.1% (active)
CCOc1cc(/C=N/NC(=O)c2cccc([N+](=O)[O-])c2)ccc1OS(=O)(=O)c1ccccc1 | 19.9%
N#C/C(=C\c1ccc(O)c(O)c1)C(=O)Nc1cccc2ncccc12 | -29.9%
CCOc1ccc(NC(=S)Nc2ccc3nsnc3c2)cc1 | 24.1%
O=C1C=C(N2CCOCC2)c2ccccc2C1=O | 41% (active)
CCC1(C)Cc2c(sc3nc(NN)n(C)c(=O)c23)CO1 (stereo unspecified) | -1.24%
COC(=O)N1C(=O)[C@](c2ccccc2)(C(C)C)N1C(=O)OC | 23.3%
CC(=O)N1CCN(c2ccc(NC(=S)NC(=O)COc3ccc(C(C)(C)C)cc3)cc2)CC1 | 26.1%
Nc1ccc(N2CCCCC2)c2nonc12 | 11.3%
CC1=C([N+](=O)[O-])C(c2cccc(Br)c2)C2=C(N1)c1ccccc1C2=O (stereo unspecified) | 11.9%
